HCMV inh: qHTS Assay for inhibitors of the human cytomegalovirus (HCMV); HFF cells, HCMV-luciferase reporter, 72 h; active compounds read low; activity change, negative = inhibition, % at 57.5 µM; hit rate 4.5% among 410,000; in the data active = activity change below about -60%; inconclusive = no clear call, values can overlap the other calls; inactive = above about -39%
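Compounds were evaluated in HFFs infected with an HCMV luciferase reporter virus (MOI 1 PFU/cell). Luciferase in lysates collected 72 h post infection served as the replication measure.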
Lassa entry inh: qHTS for Inhibitors of binding or entry into cells for Lassa Virus; hit rate 1.2% among 300,000; Lassa virus pseudotype entry inhibition, cell reporter; Potency, µM (highest dose often 37.9 µM), for inactives: at the highest dose activity change, negative = inhibition, usual class: inhibitors; calls by dose curve; tested in HEK293 cells; also: potency is read from the fitted curve at half-maximal effect; nearly all actives have a fitted effect of over 50% in size
HCV inhibitor: qHTS Assay for Inhibitors of Hepatitis C Virus (HCV); Huh7.5.1 HCVcc-Cre infection, luciferase reporter, 44 h; Potency, µM (titrated, usually from 41.8 µM), for inactives: top-dose activity change, negative = inhibition, most hits filed as inhibitors; hit rate 3.4% among 340,000; AID 651820, 2012; also: potency is read from the fitted curve at half-maximal effect
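1,000 cells/well; 4 h culture; + compound; + HCVcc-Cre (~0.5 moi); 44 h; luciferase substrate, RT 15 min; read 15 sec.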
Marburg entry inh: qHTS for inhibitors of binding or entry into cells for Marburg Virus. Marburg virus pseudotyped entry inhibition, cell reporter. Potency, µM (titrated, usually from 37.8 µM), for the others: at the top dose activity change, negative = inhibition, usual class: inhibitors. hit rate 1.8% among 300,000. AID 540276, 2011; calls by dose curve; tested in HEK293 cells; also: potency is read from the fitted curve at half-maximal effect
Pf growth 48h: Primary qHTS for delayed death inhibitors of the malarial parasite plastid, 48 hour incubation | hit rate 5.9% among 310,000 | P. falciparum luciferase growth in erythrocytes, 48 h | Potency, µM (series often up to 28.7 µM), for inactives: at the top dose activity change, negative = inhibition, hits mostly inhibitors; also: potency is read from the fitted curve at half-maximal effect
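Cell-based growth assay: transgenic P. falciparum expressing firefly luciferase, cultured in red cells within RPMI 1640 containing 0.5% w/v Albumax, 24 mM bicarbonate and gentamycin. A drop in luciferase activity indicates inhibition.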
Pf growth 96h: Primary qHTS for delayed death inhibitors of the malarial parasite plastid, 96 hour incubation | P. falciparum luciferase reporter growth, 96 h | Potency, µM (series often up to 28.7 µM), for the others: at the top dose activity change, negative = inhibition, usual class: inhibitors | hit rate 6.9% among 320,000 | AID 504834, 2011; also: potency is read from the fitted curve at half-maximal effect
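Two-generation exposure (96 h) targets delayed-death phenotype. Reporter parasites carrying integrated firefly luciferase, in red cells at 2% hematocrit and 0.05% parasitemia final, kept at 37 C, 5% CO2; luminescence loss indicates inhibition.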
The depositor's hits bear a star; u = inconclusive; x = not tested or not shown; ! = not confirmed by another sample; [ ] = another dose, or the depositor's remark. An excerpt weighted towards active compounds, which were near 14% of everything screened. Unless noted, calls follow the shape of the dose curve; as a rule, active = well fitted inhibition curve with a large enough effect; inconclusive = small, poorly fitted or top-dose-only effect, or another doubt; inactive = no such curve, though single readings can be large or run the other way. % is scaled to controls: 0 for no effect and ±100 for the full control effect.

SMILES	HCMV inh	Lassa entry inh	HCV inhibitor	Marburg entry inh	Pf growth 48h	Pf growth 96h
CCOc1ccccc1NC(=O)CCCc1nc2ccccc2c(=O)[nH]1	-86.5*	3.0%	-12.2%	16.0%	-14.8%	x
CCn1c(C(=O)NCc2ccccc2Br)cc2oc3ccccc3c21	-70.7*	x	x	u	x	x
O=C(CCCCCn1c(=S)[nH]c2cc3c(cc2c1=O)OCO3)NCCc1ccccc1	60.9	x	u	x	-24.4%	u
Cc1nc(-c2ccc(F)cc2)c(CC(=O)N(C)CC(=O)Nc2ccc(Br)cc2C)s1	-14.5	9.3%	u	-21.4%[46.1 µM]	5.22µM*	u
CC(=O)N1CCCc2ccc(NC(=O)c3ccc(OC(C)C)cc3)cc21	-60.5*	u	x	x	x	x
O=C1c2[nH]c3ccccc3c2CC1N1C(=O)c2ccccc2C1=O (stereo not drawn)	-28.2	x	x	x	x	x
CCSc1ccc([C@@H]2[C@H]3C(=O)N(C)C(=O)[C@H]3[C@]3(C(=O)OC)CCCCN23)cc1	18.2	x	u	x	11.7µM*	u
CCSc1ccc([C@@H]2[C@H]3C(=O)N(CC)C(=O)[C@H]3[C@]3(C(=O)OC)CCCCN23)cc1	18.9	x	4.3%	x	4.15µM*	4.65µM*
CC(NC(=O)c1cc(Br)ccc1Br)c1ccccc1 (stereo not drawn)	-12.1	x	x	x	23.7%	41.0%
Cc1cc(C)c(NC(=O)CSc2nccn2Cc2ccco2)c(C)c1	22.9	11.4%[46.1 µM]	x	x	x	x
O=C(NCC(c1cccs1)S(=O)(=O)c1cccs1)c1cccc(F)c1 (stereo not drawn)	7.6	-1.5%[46.1 µM]	x	x	x	x
C=CCn1c(SCC(=O)Nc2ccc(C(=O)O)cc2)nc2scc(-c3ccccc3)c2c1=O	-11.4	14.9%	0.2%	16.7%	x	x
Clc1ccccc1-c1ccc2nccn2c1	-24.9	x	x	x	x	x
Cc1cc(C)n2nc(C(=O)N/N=C/c3ccccc3Cl)nc2n1	68.6	-3.2%	-2.2%	u	-5.0%	-19.6%
Cc1sc2ncnc(SCc3ccco3)c2c1C	u	-6.2%	-12.3%	u	u	8.7%
Cc1ccc([N+](=O)[O-])cc1NC(=O)Nc1cccc(F)c1	-96.8*	x	u	x	7.38µM*	u
Cc1cc(C)cc(N2C(=O)CSC2c2cccs2)c1 (stereo not drawn)	27.4	3.4%	2.8%	22.9%[46.1 µM]	u	39.2%
CNc1sc(C(=O)c2ccccc2F)c(N)c1-c1nc2ccccc2s1	33.4	-0.6%	12.6µM*	-27.4%	x	u
O=C(Nc1cc(Cl)ccc1Cl)c1cc(S(=O)(=O)NCCc2ccccc2)ccc1F	-14.7	5.7%[46.1 µM]	x	x	x	x
CC1CCN(CCc2nc3cc(NC(=O)COc4ccc([N+](=O)[O-])cc4)ccc3n2C)CC1	u	u	u	u	3.7µM*	u
O=[N+]([O-])/C(Cl)=C(/NCCO)C(Cl)=C(Cl)Cl	-19.7	-7.3%	4.5%	8.7%	x	x
O=C(N/N=C/c1cccc(NC(=O)c2ccc(Cl)cc2)c1)c1cccc(O)c1	18.8	u	u	u	89.6%	356.2%
COc1ccc(CCNC(=O)C2CCN(S(=O)(=O)c3cccc4nsnc34)CC2)cc1OC	-11.8	0.0%	5.4%	-0.5%	u	x
COc1ccc(F)cc1CSc1nnnn1-c1ccc(O)cc1	-61.7*	u	u	u	9.7%	-10.6%
CCN(CC(=O)Nc1ccccc1C(F)(F)F)C(=O)Cc1ccccc1	20.5	3.3%[46.1 µM]	24.0%	24.5%[46.1 µM]	9.5%	18.6%
CCOc1ccc(NCc2cccn2-c2nnc(N3CCC(C(=O)NCCCN4CCCCC4C)CC3)s2)cc1 (stereo not drawn)	-66.3*	x	u	x	u	u
COc1ccc(S(=O)(=O)N2CCC(C(=O)NCc3ccco3)CC2)cc1	22.7	1.4%	20.5%	-8.2%	3.29µM*	u
CNC(=O)OCc1nc(SSC(C)(C)C)n(C)c1COC(=O)NC	-75.9*	u	u	u	x	x
